In PubChem BioAssay (NCATS):
Results filed as inconclusive are left out. A call without a number means that no potency is given here. Calls of active or inactive are those of the source. Calls come from the whole dose curve; as a rule, active = well fitted curve in the direction sought with a large enough effect; inconclusive = small, poorly fitted or top-dose-only effect, or another doubt; inactive = no such curve, though single readings can be large; an effect the other way counts as inactive or inconclusive.

Experiments:
[1] = qHTS of pediatric cancer cell lines to identify multiple opportunities for drug repurposing: Confirmatory screen for BT-37 cells (AID 1347117); note: nearly all actives have a fitted effect of over 55% in size; note: potency is the fitted concentration of half-maximal effect
How it was run: (§1)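 Viability after 48 h compound treatment at 37C, 500-1,000 cells/well, read as ATP luminescence with CellTiter-Glo. Primary screens used 11-point (MIPE, 0.78 nM-46 µM) or 8-point (NPC, 0.59 nM-46 µM) final concentrations; follow-up screens used 11-point dilutions.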

[2] = qHTS of pediatric cancer cell lines to identify multiple opportunities for drug repurposing: Confirmatory screen for TC32 cells (AID 1347118);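 note: cells exposed to compound for 48 h before the read; nearly all actives have a fitted effect of over 65% in size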; note: potency is the fitted concentration of half-maximal effect
How it was run: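 qHTS, TC32, 48 h drug treatment, CellTiter-Glo luminescence as a proxy for metabolically active cells; primary top concentration 46 µM (MIPE 11-pt, NPC 8-pt); confirmatory 11-pt.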

[3] = qHTS of pediatric cancer cell lines to identify multiple opportunities for drug repurposing: Confirmatory screen for MG 63 (6-TG R) cells (AID 1347119); note: nearly all actives have a fitted effect of over 55% in size; note: potency is the fitted concentration of half-maximal effect
How it was run: as §1

[4] = qHTS of pediatric cancer cell lines to identify multiple opportunities for drug repurposing: Confirmatory screen for control Hh wild type fibroblast cells (AID 1347121); note: nearly all actives have a fitted effect of over 70% in size; note: potency is the fitted concentration of half-maximal effect
How it was run: as §1

[5] = qHTS of pediatric cancer cell lines to identify multiple opportunities for drug repurposing: Confirmatory screen for U-2 OS cells (AID 1347122); note: nearly all actives have a fitted effect of over 65% in size; note: potency is the fitted concentration of half-maximal effect
How it was run: as §1

[6] = qHTS of pediatric cancer cell lines to identify multiple opportunities for drug repurposing: Confirmatory screen for Rh18 cells (AID 1347125); note: nearly all actives have a fitted effect of over 55% in size; note: potency is the fitted concentration of half-maximal effect
How it was run: as §1

[7] = qHTS of pediatric cancer cell lines to identify multiple opportunities for drug repurposing: Confirmatory screen for Rh30 cells (AID 1347126); note: nearly all actives have a fitted effect of over 55% in size; note: potency is the fitted concentration of half-maximal effect
How it was run: as §1

[8] = qHTS of pediatric cancer cell lines to identify multiple opportunities for drug repurposing: Confirmatory screen for Saos-2 cells (AID 1347127); note: nearly all actives have a fitted effect of over 60% in size; note: potency is the fitted concentration of half-maximal effect
How it was run: as §1

[9] = qHTS of pediatric cancer cell lines to identify multiple opportunities for drug repurposing: Confirmatory screen for OHS-50 cells (AID 1347128); note: potency is the fitted concentration of half-maximal effect
How it was run: as §1

[10] = qHTS of pediatric cancer cell lines to identify multiple opportunities for drug repurposing: Confirmatory screen for SK-N-SH cells (AID 1347129);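 note: cells exposed to compound for 48 h before viability read; nearly all actives have a fitted effect of over 60% in size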; note: potency is the fitted concentration of half-maximal effect
How it was run: as §1

[11] = system: Zika virus NS2B-NS3 protease; experiment: Primary screen GU AMC qHTS for Zika virus inhibitors (AID 1347154); note: nearly all actives have a fitted effect of over 70% in size; note: potency is the fitted concentration of half-maximal effect
How it was run: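 Unlinked Zika NS2B hydrophilic domain–NS3 protease complex at 25 nM in 10 mM Tris-HCl pH 8.0, 0.01% Tween 20, with an AMC peptide substrate. Fluorescence change (340/450 nm) over 15 min at room temperature, normalized to controls, fitted to 4-parameter Hill.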

[12] = qHTS of pediatric cancer cell lines to identify multiple opportunities for drug repurposing: Confirmatory screen for SJ-GBM2 cells (AID 1347116); note: nearly all actives have a fitted effect of over 60% in size; note: potency is the fitted concentration of half-maximal effect
How it was run: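 Viability measured as metabolically active cells via CellTiter-Glo luminescence following 48 hours of compound exposure, 11-point dilutions in confirmatory testing. 500-1,000 cells/well plated 5 hours before dosing; controls were DMSO and 2.3 µM bortezomib.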

[13] = system: Zika virus NS2B-NS3 protease (unlinked complex); experiment: Primary screen GU Rhodamine qHTS for Zika virus inhibitors: Unlinked NS2B-NS3 protease assay (AID 1347159); note: nearly all actives have a fitted effect of over 60% in size
How it was run: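 A qHTS format was used, with compound concentrations ranging up to 114 microM. Each compound was preincubated with 25 nM NS2B-NS3 protease, and the substrate was then added at 1.5 microM. Curves were fitted with a 4-parameter Hill model.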

[14] = target: N-terminal Xaa-Pro-Lys N-methyltransferase 1 (Homo sapiens) (UniProt Q9BV86); experiment: qHTS Assay for Inhibitors of N-terminal methyltransferase 1 (NTMT1): LOPAC validation of the NTMT1 SAHH-coupled ThioGlo3 Assay (AID 1347143);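 note: SAH from peptide methylation measured as thiol fluorescence via SAHH coupling and ThioGlo3; nearly all actives have a fitted effect of over 70% in size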
Sequence of N-terminal Xaa-Pro-Lys N-methyltransferase 1 (Homo sapiens) (Q9BV86 whole entry, looked up): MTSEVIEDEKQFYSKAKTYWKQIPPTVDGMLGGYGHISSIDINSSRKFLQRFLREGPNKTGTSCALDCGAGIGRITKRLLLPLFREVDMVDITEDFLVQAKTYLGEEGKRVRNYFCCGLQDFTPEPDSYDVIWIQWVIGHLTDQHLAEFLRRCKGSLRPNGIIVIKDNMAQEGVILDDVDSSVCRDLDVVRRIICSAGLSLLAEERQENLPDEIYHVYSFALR
How it was run: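 Recombinant human NTMT1 (125nM) was pre-incubated 1 min at room temperature with compounds over a concentration range, then a mix of 100uM SAM, 10uM SAHH and 15uM ThioGlo3 (concentrations in added reagent) was added. ThioGlo3 fluorescence (ex 340/em 450nm) after 30 min was normalized to the initial reading.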

[15] = system: Zika virus NS2B-NS3 protease (unlinked); experiment: Optimization of GU AMC qHTS for Zika virus inhibitors: Unlinked NS2B-NS3 protease assay (AID 1347151); note: series mostly up to about 52 µM; nearly all actives have a fitted effect of over 80% in size
How it was run: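 In this qHTS, compounds acted on 25 nM unlinked Zika NS2B–NS3 in pH 8.0 Tris/Tween buffer. Cleavage of an AMC peptide ran 15 min at room temperature, to about 20% conversion.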

Furin (Homo sapiens) = Furin (Homo sapiens) (UniProt P09958); experiment: Furin counterscreen qHTS for Zika virus inhibitors (AID 1347149); note: potency is the fitted concentration of half-maximal effect; nearly all actives have a fitted effect of over 70% in size
Sequence of Furin (Homo sapiens) (P09958 whole entry, looked up): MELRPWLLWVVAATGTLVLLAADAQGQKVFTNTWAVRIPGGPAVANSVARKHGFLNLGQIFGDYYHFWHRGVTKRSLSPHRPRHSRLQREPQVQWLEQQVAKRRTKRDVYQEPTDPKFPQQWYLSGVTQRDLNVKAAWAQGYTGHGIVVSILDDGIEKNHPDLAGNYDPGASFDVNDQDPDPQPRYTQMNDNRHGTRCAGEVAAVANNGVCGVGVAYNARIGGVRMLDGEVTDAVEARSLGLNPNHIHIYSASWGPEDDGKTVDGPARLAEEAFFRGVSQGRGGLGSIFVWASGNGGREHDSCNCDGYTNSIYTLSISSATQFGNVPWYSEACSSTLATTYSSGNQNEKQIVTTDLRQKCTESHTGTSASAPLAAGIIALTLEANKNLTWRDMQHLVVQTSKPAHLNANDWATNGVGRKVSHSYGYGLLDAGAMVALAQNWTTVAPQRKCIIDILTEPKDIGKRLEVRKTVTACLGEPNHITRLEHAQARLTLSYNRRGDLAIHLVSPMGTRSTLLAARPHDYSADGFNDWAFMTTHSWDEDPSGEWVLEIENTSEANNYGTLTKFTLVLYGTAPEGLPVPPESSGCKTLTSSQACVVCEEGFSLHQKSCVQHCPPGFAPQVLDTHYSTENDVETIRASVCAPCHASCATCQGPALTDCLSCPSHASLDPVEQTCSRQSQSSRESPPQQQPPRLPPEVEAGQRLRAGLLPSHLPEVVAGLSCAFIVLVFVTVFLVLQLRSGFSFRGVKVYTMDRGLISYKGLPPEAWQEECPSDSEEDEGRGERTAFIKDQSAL
How it was run: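 Fluorogenic cleavage of BOC-RVRR-AMC (2 microM final, Km ~15 µM) was monitored (ex 340, em 450 nm) at 37C after 15 min RT preincubation of 5 nM furin with compounds in HEPES pH 7.0 buffer with CaCl2 and Triton X-100. Percent inhibition was fitted to a 4-parameter Hill curve.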

[16] = system: Zika virus NS2B-NS3 protease (linked construct); experiment: Confirmatory screen NINDS AMC qHTS for Zika virus inhibitors (AID 1347152)
How it was run: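 Concentration-response confirmation used the NINDS linked protease (NS2B hydrophilic domain joined to NS3 protease domain), 1 nM, with a 15-min compound preincubation. Substrate, Nle-KRR-AMC at 10 microM, was read by UV fluorescence before and after 15 min.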

SMILES | Potency [1] | Potency [2] | Potency [3] | Potency [4] | Potency [5] | Potency [6] | Potency [7] | Potency [8] | Potency [9] | Potency [10] | Potency [11] | Potency [12] | Potency [13] | Potency [14] | Potency [15] | Potency (Furin (Homo sapiens)) | Potency [16]
CC(C)(C#N)c1cc(Cn2cncn2)cc(C(C)(C)C#N)c1 | inactive | inactive | inactive | inactive | inactive | inactive | inactive | inactive | inactive | inactive | inactive |  |  |  |  |  | 
COc1cc2c(Nc3ccc(Br)cc3F)ncnc2cc1OCC1CCN(C)CC1 | inactive | inactive | inactive | inactive | inactive | inactive |  | inactive |  | 16600 nM (active) | inactive | inactive | inactive |  |  |  | 
CCc1c2c(nc3ccc(OC(=O)N4CCC(N5CCCCC5)CC4)cc13)-c1cc3c(c(=O)n1C2)COC(=O)[C@]3(O)CC | 928 nM (active) | 465 nM (active) | 1850 nM (active) | inactive |  | 16500 nM (active) | 5850 nM (active) | 1850 nM (active) | 2610 nM (active) |  | 5730 nM (active) |  |  |  |  |  | 
COC(=O)Nc1nc2ccc(Sc3ccccc3)cc2[nH]1 | 1850 nM (active) | 827 nM (active) | 928 nM (active) |  | 3690 nM (active) |  | inactive | 1310 nM (active) | 1310 nM (active) | 5900 nM (active) | inactive |  |  |  |  |  | 
N=C(N)c1ccc(OCCCCCOc2ccc(C(=N)N)cc2)cc1 |  |  | 11700 nM (active) |  |  | inactive |  |  | inactive | inactive | inactive | inactive |  |  |  |  | 
CNS(=O)(=O)CCc1ccc2[nH]cc(C3CCN(C)CC3)c2c1 | inactive | 13100 nM (active) | inactive | inactive | inactive | inactive | inactive | inactive | inactive | inactive | inactive | inactive | inactive | inactive | inactive |  | 
CCOC(=O)[C@H](CCc1ccccc1)N[C@H]1CS[C@H](c2cccs2)CN(CC(=O)O)C1=O | inactive | 8270 nM (active) | inactive | inactive | inactive | inactive | inactive | inactive |  | inactive | inactive | inactive |  |  |  |  | 
COc1cc(NCc2ccc3nc(N)nc(N)c3c2C)cc(OC)c1OC | 2610 nM (active) | 585 nM (active) | 20800 nM (active) | inactive | inactive |  | 4650 nM (active) | 10400 nM (active) | 3690 nM (active) | 4690 nM (active) |  |  |  |  |  | 17100 nM (active) | 24100 nM (active)
CC(C)NCC(O)c1ccc(NS(C)(=O)=O)cc1 (stereo not given) | inactive | inactive | inactive | inactive | inactive | inactive |  | inactive | inactive | inactive | inactive | inactive |  | inactive | inactive |  | 
CCC(=O)O[C@]1(C(=O)CCl)[C@@H](C)C[C@H]2[C@@H]3CCC4=CC(=O)C=C[C@]4(C)[C@@]3(F)[C@@H](O)C[C@@]21C | inactive | inactive | inactive | inactive | inactive | inactive | 13100 nM (active) | inactive | inactive | inactive | inactive | inactive |  |  |  |  | 
COc1ccc(C(=O)CC(=O)c2ccc(C(C)(C)C)cc2)cc1 |  |  |  | inactive | inactive | inactive | inactive | inactive | inactive | inactive | inactive | inactive |  |  |  |  | 
CC1CC2C3CCC4=CC(=O)C=C[C@]4(C)[C@@]3(F)[C@@H](O)C[C@]2(C)[C@@]1(O)C(=O)CO (stereo not given in full) | inactive | inactive | inactive | inactive | inactive | inactive |  | inactive | inactive | inactive | inactive | inactive |  | inactive | inactive |  | 
CC(C)C[C@H](NC(=O)[C@H](CCc1ccccc1)NC(=O)CN1CCOCC1)C(=O)N[C@@H](Cc1ccccc1)C(=O)N[C@@H](CC(C)C)C(=O)[C@@]1(C)CO1 | 92.8 nM (active) | 23.3 nM (active) | 65.7 nM (active) | 737 nM (active) |  | 46.5 nM (active) | 117 nM (active) | 117 nM (active) | 208 nM (active) | 209 nM (active) | inactive | 73.7 nM (active) |  |  |  |  | 
Cn1nnc2c(C(N)=O)ncn2c1=O | inactive | inactive | inactive | inactive | inactive | inactive | inactive | inactive | inactive | inactive | inactive | inactive |  |  |  |  | 
CO[C@@]12[C@H](COC(N)=O)C3=C(C(=O)C(C)=C(N)C3=O)N1C[C@@H]1N[C@@H]12 | 737 nM (active) | 465 nM (active) |  |  |  |  | 9270 nM (active) |  |  | 14800 nM (active) | inactive | 16500 nM (active) |  |  |  |  | 
O=NN(CCCl)C(=O)NC1CCCCC1 | inactive | inactive | inactive | inactive | inactive | inactive | inactive |  | inactive | inactive | inactive |  |  |  |  |  | 
C[C@@H](CN1CC(=O)NC(=O)C1)N1CC(=O)NC(=O)C1 | inactive | inactive |  | inactive | inactive | inactive | inactive | inactive | inactive | inactive | inactive | inactive |  |  |  |  | 
